# This is one part of a sample in which the strongest signals are shown more often than they occur.
# B1: Spy0252 (Streptococcus pyogenes), Q9A1I9_STRP1 (protein)
# chain: MNMKKLASLAMLGASVLGLAACGGKSQKEAGASKSDTAKTEITWWAFPVFTQEKAEDGVGTYEKKLIAAFEKANPEIKVKLETIDFTSGPEKITTAIEAGTAPDVLFDAPGRIIQYGKNGKLADLNDLFTEEFTKDVNNDKLIQASKAGDTAYMYPISSAPFYMALNKKMLKDAGVLDLVKEGWTTDDFEKVLKALKDKGYNPGSFFANGQGGDQGPRAFFANLYSSHITDDKVTKYTTDDANSIKAMTKISNWIKDGLMMNGSQYDGSADIQNFANGQTSFTILWAPAQPGIQAKLLEASKVDYLEIPFPSDDGKPELEYLVNGFAVFNNKDEQKVAASKTFIQFIADDKEWGPKNVVRTGAFPVRTSYGDLYKDKRMEKIAEWTKFYSPYYNTIDGFAEMRTLWFPMVQAVSNGDEKPEDALKAFTEKANKTIKKTQ
# B2: P-Selectin (Homo sapiens), P16109 (protein)
# chain: MANCQIAILYQRFQRVVFGISQLLCFSALISELTNQKEVAAWTYHYSTKAYSWNISRKYCQNRYTDLVAIQNKNEIDYLNKVLPYYSSYYWIGIRKNNKTWTWVGTKKALTNEAENWADNEPNNKRNNEDCVEIYIKSPSAPGKWNDEHCLKKKHALCYTASCQDMSCSKQGECLETIGNYTCSCYPGFYGPECEYVRECGELELPQHVLMNCSHPLGNFSFNSQCSFHCTDGYQVNGPSKLECLASGIWTNKPPQCLAAQCPPLKIPERGNMTCLHSAKAFQHQSSCSFSCEEGFALVGPEVVQCTASGVWTAPAPVCKAVQCQHLEAPSEGTMDCVHPLTAFAYGSSCKFECQPGYRVRGLDMLRCIDSGHWSAPLPTCEAISCEPLESPVHGSMDCSPSLRAFQYDTNCSFRCAEGFMLRGADIVRCDNLGQWTAPAPVCQALQCQDLPVPNEARVNCSHPFGAFRYQSVCSFTCNEGLLLVGASVLQCLATGNWNSVPPECQAIPCTPLLSPQNGTMTCVQPLGSSSYKSTCQFICDEGYSLSGPERLDCTRSGRWTDSPPMCEAIKCPELFAPEQGSLDCSDTRGEFNVGSTCHFSCDNGFKLEGPNNVECTTSGRWSATPPTCKGIASLPTPGLQCPALTTPGQGTMYCRHHPGTFGFNTTCYFGCNAGFTLIGDSTLSCRPSGQWTAVTPACRAVKCSELHVNKPIAMNCSNLWGNFSYGSICSFHCLEGQLLNGSAQTACQENGHWSTTVPTCQAGPLTIQEASTSITAYKSEGESAEFSFPLNLGEESLQGELRWKAEKAPSSQSWITFSLKNQKVSVQKSTSNPKFQLSETLPLTLQIPQVSLQFAGSGNLTLTLDRGILYQEVNLVVMKVTQPDSNTLTCEVMGPTSPKMRLILKQENQEARVSRQEKVIQVQAPEAGVWQCLLSEGEEVKMDSKIQVLSKGLNSGGGSGGGTGGGDLAPQMLRELQETNAALQDVRELLRQQVKEITFLKNTVMECDACGLDRNLPPLAPLGPHPETLVKVKDAEDQLGARVGYIELDLNSGKILESFRPEERFPMMSTFKVLLCGAVLSRIDAGQEQLGRRIHYSQNDLVEYSPVTEKHLTDGMTVRELCSAAITMSDNTAANLLLTTIGGPKELTAFLHNMGDHVTRLDRWEPELNEAIPNDERDTTMPVAMATTLRKLLTGELLTLASRQQLIDWMEADKVAGPLLRSALPAGWFIADKSGAGERGSRGIIAALGPDGKPSRIVVIYTTGSQATMDERNRQIAEIGASLIKHWGPDYKDHDGDYKDHDIDYKDDDDKGPHHHHHH
# B3: Fap1 (Streptococcus parasanguis) (protein)
# chain: KATSKGTEEKQDSVRENLDKMISEAEVLNDMAARKLITLDAEQQLELMKSLVATQSQLEATKNLIGDPNATVADLQIAYTTLGNNTQALGNELIKLNPNGQIYAVLNNTEASRAATLRSTTTGTKTTFTISDFSNGGTQYYWAGGNANNLKNPISSISAVYDSATGKISWTVEYDPTTILKSPALKTLKTYTGIYIDTSSDSKLSTPTNVLIDGAATNPVTNFYGNGSKGIEYVSKGTTKGVTKHTITFDTAFSGRANDLADLEIKMLAATTLSDPHFYEDGSKGNYGRYNGQTAPYVIANDSGTAIGGYQVSGVNADSIPSDTT
# What was measured:
# Experiment in all cases: glycan array binding signal (z-score within array); higher = stronger binding
# Settings in all cases: glycan notation: IUPAC condensed, linker removed
# [1] = biological target: Neu5Ac(a2-3)Gal(b1-4)[Fuc(a1-3)]GlcNAc(b1-6)[Neu5Ac(a2-3)Gal(b1-3)]GalNAc
# Summary of the method: (§1)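 Arrays were curated from the Consortium for Functional Glycomics database, 3228 in total, and kept only where the protein sequence was available. Binding is expressed as a within-array Z-score. This score was averaged across arrays of the same protein sequence at different concentrations or buffers and across linkers, and negative values can be read as non-binding.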
# [2] = biological target: Neu5Ac(a2-3)Gal(b1-4)[Fuc(a1-3)]GlcNAc6S
# Summary of the method: as §1
# [3] = biological target: Neu5Ac(a2-3)[GalNAc(b1-4)]Gal(b1-4)Glc
# Summary of the method: as §1
# [4] = biological target: Neu5Ac(a2-6)Gal(b1-4)GlcNAc(b1-2)Man(a1-6)Man(b1-4)GlcNAc(b1-4)GlcNAc
# Summary of the method: as §1
# [5] = biological target: Neu5Ac(a2-6)Gal(b1-4)GlcNAc(b1-2)Man(a1-6)[Man(a1-3)]Man(b1-4)GlcNAc(b1-4)GlcNAc
# Summary of the method: as §1
# [6] = biological target: Neu5Ac(a2-8)Neu5Ac(a2-3)Gal(b1-4)Glc
# Summary of the method: as §1
# [7] = biological target: Neu5Ac(a2-8)Neu5Ac(a2-8)Neu5Ac(a2-3)Gal(b1-4)Glc
# Summary of the method: as §1
# [8] = biological target: Neu5Ac9Ac(a2-6)Gal(b1-4)GlcNAc
# Summary of the method: as §1
# Neu5Gc(a2-3)Gal(b1-4)Glc = biological target: Neu5Gc(a2-3)Gal(b1-4)Glc
# Summary of the method: as §1
# Fuc(a1-2)Gal = biological target: Fuc(a1-2)Gal
# Summary of the method: as §1
# Fuc(a1-2)Gal(b1-4)Glc6S = biological target: Fuc(a1-2)Gal(b1-4)Glc6S
# Summary of the method: as §1
# [9] = biological target: Fuc(a1-2)[Gal(a1-4)]Gal(b1-4)GlcNAc
# Summary of the method: as §1
# Gal(a1-3)GalNAc = biological target: Gal(a1-3)GalNAc
# Summary of the method: as §1
# Gal(b1-3)GalNAc = biological target: Gal(b1-3)GalNAc
# Summary of the method: as §1
# Gal(b1-4)Glc = biological target: Gal(b1-4)Glc
# Summary of the method: as §1
# [10] = biological target: Gal(b1-4)GlcNAc(a1-6)Gal(b1-4)GlcNAc
# Summary of the method: as §1
# [11] = biological target: Gal(b1-4)GlcNAc(b1-3)Gal(b1-4)Glc
# Summary of the method: as §1
# Gal3S(b1-3)GalNAc = biological target: Gal3S(b1-3)GalNAc
# Summary of the method: as §1
# Gal3S6S(b1-4)GlcNAc6S = biological target: Gal3S6S(b1-4)GlcNAc6S
# Summary of the method: as §1
# [12] = biological target: GlcNAc(b1-2)Man(a1-3)[GlcNAc(b1-2)Man(a1-6)]Man(b1-4)GlcNAc(b1-4)GlcNAc
# Summary of the method: as §1
# [13] = biological target: GlcNAc(b1-3)[GlcNAc(b1-6)]GalNAc
# Summary of the method: as §1
# [14] = biological target: GlcNAc(b1-4)GlcNAc(b1-4)GlcNAc(b1-4)GlcNAc(b1-4)GlcNAc(b1-4)GlcNAc
# Summary of the method: as §1
# Kdn(a2-3)Gal(b1-4)GlcNAc = biological target: Kdn(a2-3)Gal(b1-4)GlcNAc
# Summary of the method: as §1
# [15] = biological target: Man(a1-3)[Man(a1-6)]Man(a1-6)[Man(a1-3)]Man(b1-4)GlcNAc(b1-4)GlcNAc
# Summary of the method: as §1
# [16] = biological target: Man(a1-3)[Man(a1-6)]Man(b1-4)GlcNAc(b1-4)GlcNAc
# Summary of the method: as §1
# [17] = biological target: Neu5Ac(a2-3)Gal(b1-3)GalNAc6S
# Summary of the method: as §1
# [18] = biological target: Neu5Ac(a2-3)Gal(b1-3)[Fuc(a1-4)]GlcNAc
# Summary of the method: as §1
# [19] = biological target: Neu5Ac(a2-3)Gal(b1-3)[Fuc(a1-4)]GlcNAc(b1-3)Gal(b1-4)[Fuc(a1-3)]GlcNAc
# Summary of the method: as §1
# [20] = biological target: Neu5Ac(a2-3)Gal(b1-3)[Neu5Ac(a2-6)]GalNAc
# Summary of the method: as §1
# [21] = biological target: Neu5Ac(a2-3)Gal(b1-4)GlcNAc(b1-3)Gal(b1-3)GlcNAc
# Summary of the method: as §1
# [22] = biological target: Neu5Ac(a2-3)Gal(b1-4)[Fuc(a1-3)]GlcNAc(b1-6)[Gal(b1-3)]GalNAc
# Summary of the method: as §1
# [23] = biological target: Neu5Ac(a2-3)[Neu5Ac(a2-6)]GalNAc
# Summary of the method: as §1
# [24] = biological target: Neu5Ac(a2-6)GalNAc(b1-4)GlcNAc
# Summary of the method: as §1
# [25] = biological target: Neu5Gc(a2-3)Gal(b1-3)[Fuc(a1-4)]GlcNAc
# Summary of the method: as §1
# Fuc(a1-2)Gal(b1-3)GlcNAc = biological target: Fuc(a1-2)Gal(b1-3)GlcNAc
# Summary of the method: as §1
# [26] = biological target: Fuc(a1-2)Gal(b1-4)[Fuc(a1-3)]GlcNAc
# Summary of the method: as §1
# [27] = biological target: Fuc(a1-3)[Gal(b1-4)]GlcNAc
# Summary of the method: as §1
# [28] = biological target: Fuc(a1-3)[Gal3S(b1-4)]Glc6S
# Summary of the method: as §1
# [29] = biological target: Fuc(a1-3)[Gal3S(b1-4)]GlcNAc6S
# Summary of the method: as §1
# Fuc(b1-3)GlcNAc = biological target: Fuc(b1-3)GlcNAc
# Summary of the method: as §1
# Gal(b1-3)Gal = biological target: Gal(b1-3)Gal
# Summary of the method: as §1
# [30] = biological target: Gal(b1-4)GlcNAc(b1-6)GalNAc
# Summary of the method: as §1
# Gal3S(b1-4)GlcNAc = biological target: Gal3S(b1-4)GlcNAc
# Summary of the method: as §1
# Gal4S(b1-4)GlcNAc = biological target: Gal4S(b1-4)GlcNAc
# Summary of the method: as §1
# Gal6S(b1-4)Glc6S = biological target: Gal6S(b1-4)Glc6S
# Summary of the method: as §1
# [31] = biological target: GlcNAc(b1-3)Gal(b1-3)GalNAc
# Summary of the method: as §1
# Man(a1-3)[Man(a1-6)]Man = biological target: Man(a1-3)[Man(a1-6)]Man
# Summary of the method: as §1
binder,measurement,setting,value
B1,glycan array binding signal (z-score),[1],-0.157
same,glycan array binding signal (z-score),[2],-0.278
same,glycan array binding signal (z-score),[3],-0.266
same,glycan array binding signal (z-score),[4],-0.277
same,glycan array binding signal (z-score),[5],-0.26
same,glycan array binding signal (z-score),[6],7.23
same,glycan array binding signal (z-score),[7],7.09
same,glycan array binding signal (z-score),[8],-0.248
same,glycan array binding signal (z-score),Neu5Gc(a2-3)Gal(b1-4)Glc,5.2
B2,glycan array binding signal (z-score),Fuc(a1-2)Gal,-0.092
same,glycan array binding signal (z-score),Fuc(a1-2)Gal(b1-4)Glc6S,-0.268
same,glycan array binding signal (z-score),[9],-0.151
same,glycan array binding signal (z-score),Gal(a1-3)GalNAc,-0.071
same,glycan array binding signal (z-score),Gal(b1-3)GalNAc,-0.218
same,glycan array binding signal (z-score),Gal(b1-4)Glc,-0.174
same,glycan array binding signal (z-score),[10],-0.301
same,glycan array binding signal (z-score),[11],-0.219
same,glycan array binding signal (z-score),Gal3S(b1-3)GalNAc,-0.113
same,glycan array binding signal (z-score),Gal3S6S(b1-4)GlcNAc6S,4.08
same,glycan array binding signal (z-score),[12],-0.237
same,glycan array binding signal (z-score),[13],-0.329
same,glycan array binding signal (z-score),[14],-0.163
same,glycan array binding signal (z-score),Kdn(a2-3)Gal(b1-4)GlcNAc,-0.191
same,glycan array binding signal (z-score),[15],-0.052
same,glycan array binding signal (z-score),[16],0.332
same,glycan array binding signal (z-score),[17],0.282
same,glycan array binding signal (z-score),[18],6.36
same,glycan array binding signal (z-score),[19],3.52
same,glycan array binding signal (z-score),[20],0.025
same,glycan array binding signal (z-score),[21],-0.141
same,glycan array binding signal (z-score),[22],0.071
same,glycan array binding signal (z-score),[2],9.93
same,glycan array binding signal (z-score),[23],-0.109
same,glycan array binding signal (z-score),[24],-0.322
same,glycan array binding signal (z-score),[25],4.38
B3,glycan array binding signal (z-score),Fuc(a1-2)Gal,1.54
same,glycan array binding signal (z-score),Fuc(a1-2)Gal(b1-3)GlcNAc,0.203
same,glycan array binding signal (z-score),[26],0.342
same,glycan array binding signal (z-score),[27],0.377
same,glycan array binding signal (z-score),[28],0.012
same,glycan array binding signal (z-score),[29],2.23
same,glycan array binding signal (z-score),Fuc(b1-3)GlcNAc,0.144
same,glycan array binding signal (z-score),Gal(b1-3)Gal,-0.318
same,glycan array binding signal (z-score),[30],0.546
same,glycan array binding signal (z-score),Gal3S(b1-4)GlcNAc,-0.22
same,glycan array binding signal (z-score),Gal3S6S(b1-4)GlcNAc6S,1.8
same,glycan array binding signal (z-score),Gal4S(b1-4)GlcNAc,1.82
same,glycan array binding signal (z-score),Gal6S(b1-4)Glc6S,-0.521
same,glycan array binding signal (z-score),[31],2.08
same,glycan array binding signal (z-score),Man(a1-3)[Man(a1-6)]Man,0.624
same,glycan array binding signal (z-score),[8],0.638

# — the supplement of paper PMC8728848
